Compound activity from PubChem BioAssay.
Sampled rows, rich in hits. Any-hit rate of the full collection: about 12%.
Pf growth 96h – P. falciparum growth inhibition at 96 hour, primary screen for plastid delayed-death inhibitors. P. falciparum luciferase reporter growth, 96 h. hit rate 6.9% among 320,000. Potency, µM (highest dose often 28.7 µM), inactives show top-dose activity change, negative = inhibition, hits mostly inhibitors; note: % is set by controls: 0 for no effect and ±100 for the full control effect
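P. falciparum expressing integrated firefly luciferase, in erythrocytes at 2% hematocrit, 0.05% parasitemia, incubated with compounds 96 h at 37 C, 5% CO2. Growth inhibition read as loss of luminescence; two-generation exposure targets delayed-death apicoplast inhibitors.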
Sm TGR inh – S. mansoni TGR enzyme inhibition; purified TGR, DTNB reduction, TNB absorbance 405 nm; Q962Y6; AID 485364; Potency, µM (doses to about 114 µM), inactives show at the top dose activity change, negative = inhibition, hits mostly inhibitors; hit rate 3% among 360,000; note: % is set by controls: 0 for no effect and ±100 for the full control effect; nearly all actives have a fitted effect of over 60% in size
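Kinetic colorimetric format: TGR-catalysed, NADPH-driven DTNB reduction monitored via TNB absorbance. Enzyme dispensed at 20 nM; compound exposure 15 min at room temperature before reaction start.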
SARS PLP yeast – SARS-CoV PLP inhibition in yeast; Potency, µM (highest dose often 32.9 µM), for the others: top-dose activity, positive = growth rescue, hits mostly activators; hit rate 0.19% among 330,000; S. cerevisiae expressing SARS-CoV PLpro, growth rescue; calls by dose curve; note: 0% is about no effect; nearly all actives have a fitted effect of over 55% in size
Pf growth 48h – P. falciparum growth inhibition at 48 hours (one generation). P. falciparum luciferase growth in erythrocytes, 48 h. Potency, µM (titrated, usually from 28.7 µM), inactives show at the top dose activity change, negative = inhibition, hits mostly inhibitors. hit rate 5.9% among 310,000. AID 504832; note: % is set by controls: 0 for no effect and ±100 for the full control effect
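Growth was read as firefly luciferase luminescence after a 48 h, 37 C, 5% CO2 exposure of compounds to reporter-bearing P. falciparum cultures (0.1% parasitemia, 2% hematocrit final) in Albumax-supplemented RPMI 1640.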
An asterisk follows results filed as active; i = inactive; u = inconclusive; x = no result shown; [ ] = remark or other dose. Unless noted, calls come from the whole dose curve; as a rule, active = well fitted curve in the direction sought with a large enough effect; inconclusive = small, poorly fitted or top-dose-only effect, or another doubt; inactive = no such curve, though single readings can be large; an effect the other way counts as inactive or inconclusive. Potency is the fitted concentration of half-maximal effect.

SMILES | Pf growth 96h | Sm TGR inh | SARS PLP yeast | Pf growth 48h
CC(=O)c1cccc(OCc2cc(C(=O)N3CCC(N4CCCCC4)CC3)no2)c1 | 12% | -7% | -2% | u
CC(=O)N1CCN(C(=O)c2cccc(S(=O)(=O)N3CCN(c4ccccc4)CC3)c2)CC1 | -30% | -1% | 1% | u
NS(=O)(=O)c1ccc(Sc2nc3ccccc3s2)c([N+](=O)[O-])c1 | -10% | 45µM* | 1% | -14%
CC(=O)Nc1ccc(/C(C)=N/Nc2nc(Nc3ccccc3)nc(N3CCOCC3)n2)cc1 | 26% | 19% | -1% | 2.1µM*
Cc1cccc(-c2nc(Nc3ccc(N4CCOCC4)cc3)c3ccccc3n2)c1 | u | -13% | -48% | 9.3µM*
CCC(=O)c1ccc(OC(=O)c2cnccn2)cc1 | 38% | u | -1% | 34%
CCCN(CCC)S(=O)(=O)c1ccc(NC(=O)C2CCCO2)cc1 (stereo not drawn) | 9.3µM* | -9% | 6% | u
Cc1ccc(N(C(=O)c2csnn2)C(C(=O)NC2CCCCC2)c2ccco2)cc1 (stereo not drawn) | 23% | -12% | 9% | u
CCOC(=O)C1(C)C=C(Nc2ccc(OC)cc2)C(=O)N1c1ccc(OC)cc1 (stereo not drawn) | 19% | -8% | 4% | -9%
COC(=O)[C@@]1(Cc2ccc(F)cc2)[C@H]2c3cc(C(=O)N(C)C)n(Cc4nc5ccccc5[nH]4)c3C[C@H]2CN1C(=O)c1ccccc1 | 3.7µM* | -25% | 14% | 1.5µM*
O=C(Nc1nonc1-c1ccc(Br)cc1)c1ccco1 | x | 1% | x | x
CC1(C)C(c2ccco2)=[N+]([O-])C2(CCCCC2=O)N1O (stereo not drawn) | -5% | 50µM* | 23% | -15%
Cc1ccc(NC(=O)CSc2ccc(-c3cccnc3)nn2)cc1 | u | 12% | 6% | u
COc1c(C)cc(C(=O)C2CCCN(S(=O)(=O)N(C)C)C2)cc1C (stereo not drawn) | 2.9µM* | -6% | 1% | -15%
O=C(CSc1ccc(-c2cccs2)nn1)NCCc1ccccc1 | 2.9µM* | -3% | 2% | 8%
CC(C)Cn1cc(C(=O)N2CCN(c3ccccn3)CC2)c2c3ccccc3n(C)c2c1=O | 9.3µM* | -34% | 0% | 7.4µM*
CC1CCN(C(=S)c2cn(Cc3ccccc3F)c3ccccc23)CC1 | 13µM* | 10% | 10% | 7.4µM*
Cc1cc(C)c2nc(N(Cc3cccnc3)C(=O)CCS(=O)(=O)c3ccccc3)sc2c1 | x | -29% | x | x
C=CCn1c(SCC(=O)c2ccc(Cl)cc2)nnc1-c1ccc2c(c1)OCO2 | 12µM* | 3% | 5% | u
CN(C)S(=O)(=O)c1ccc(N2CCCC2)c(C(=O)N2CCN(S(=O)(=O)c3cccc(F)c3)CC2)c1 | -28% | -4% | -1% | 10µM*
CCOC(=O)COc1ccccc1C1C(C(=O)OC)=C(C)NC2=C1C(=O)c1ccccc12 (stereo not drawn) | x | 0% | x | x
Nc1nc(CCl)nc(Nc2ccccc2)n1 | -55% | 40µM* | -5% | -29%
Cc1cccnc1NC(=O)c1ccc([N+](=O)[O-])o1 | u | -28% | 12% | u
CCOc1ccc(-n2c(SC)nc3c(c2=O)SCC3)cc1 | u | -1% | -4% | -8%
O=C1CC(Sc2nnc(-c3ccccc3O)o2)C(=O)N1c1ccccc1 (stereo not drawn) | 56% | 4µM* | -23% | 17%
SMILES | Pf growth 96h | Sm TGR inh | SARS PLP yeast | Pf growth 48h
CCC(=O)N(CC)c1nc(-c2cc(OC)ccc2OC)cs1 | -30% | 3% | -8% | 12µM*
Cc1ccc(-c2cc(-c3ccc(C)cc3)[n+](-c3ccccc3)c(-c3ccc(C)cc3)c2)cc1 | 0.29µM* | -4% | -2% | 0.29µM*
CC1CC1C(=O)OCC(=O)Nc1ccc(Cl)cn1 (stereo not drawn) | x | x | 1% | x
O=C(c1ccc(NC2=NC3CS(=O)(=O)CC3S2)cc1)N1CCN(c2ccc(F)cc2)CC1 (stereo not drawn) | -22% | -22% | -5% | 21%
COc1ccc(COC(=O)CCS(=O)(=O)c2ccc(C)cc2)cc1F | 63% | -7% | -1% | -16%
O=C(O)CSCc1cnn(-c2ccccc2)c1-n1cccc1 | 410% | -6% | 14% | 10µM*
CC(C)CCNC(=O)c1cc(C(=O)c2cc(Br)ccc2O)cn(CCC(C)C)c1=O | 0.41µM* | -33% | -6% | 1µM*
COc1cccc(Nc2nc(-c3sc(C)nc3C)cs2)c1 | -2% | 0% | -24% | 32%
COc1ccccc1-c1n[nH]c(=S)n1Cc1ccco1 | 17% | 40µM* | -3% | -4%
CC(C)c1ccc(N(CC(=O)O)S(=O)(=O)c2cccnc2)cc1 | -3% | 1% | -1% | x
C#CCOCCOCCOCCNc1nc(N2CCN(C(=O)C([C@@H](C)CC)n3cc(C(N)CO)nn3)CC2)nc(N2CCN(C(=O)[C@H](CCC(=O)O)n3cc(C(N)Cc4ccc(O)cc4)nn3)CC2)n1 (stereo partly drawn) | 36% | u | -3% | 41%
CCCc1cc(C(=O)Cc2ccc(F)cc2)c(O)cc1O | x | 3% | -35% | -15%
Cc1cccc(NC(=O)c2ccc3nccnc3c2)c1C | -3% | -6% | -3% | 15%
COc1ccc(CCn2nnnc2C(CC(C)C)N2CCC(C(N)=O)CC2)cc1OC (stereo not drawn) | 12µM* | 2% | 3% | 12%
Cc1onc(-c2ccccc2)c1C(=O)OCc1nnc(-c2ccc([N+](=O)[O-])cc2)o1 | -9% | 10% | 1% | -7%
COc1cc(/C=N/O)ccc1Oc1cnccn1 | -7% | -10% | 1% | x
CSc1nc(=S)n(-c2cc(C)ccc2C)c(C)c1C(C)=O | 27% | 0% | 2% | -10%
CCSc1nnc(NC(=O)CSc2nc3c(c(=O)n2C)SC(C)C3)s1 (stereo not drawn) | 0% | 13% | 2% | 12µM*
CC(=O)CCc1oc2ccc(C)cc2c1-c1ccc(C)o1 | 64% | 25µM* | -2% | -3%
Cc1nnc(NC(=O)C2CC(=O)N(c3ccccc3)C2)s1 (stereo not drawn) | u | 1% | 2% | -1%
CCOc1ccc2oc(C(=O)O)c(C)c2c1 | 56% | -1% | 2% | 44%
Cc1ccc(OCC(=O)NC2CCCCCC2)cc1C | 10µM* | 8% | 0% | 30%
CCn1c(=O)n(CC)c2cc([N+](=O)[O-])c(N3CCNCC3)cc21 | 5.9µM* | -35% | 0% | -18%
CCc1ccc(CN(Cc2cn[nH]c2-c2ccc(OC)cc2)C(=O)Nc2ccc(Br)cc2)cc1 | x | -10% | x | x
O=C(N/N=C/C1CC=CCC1)c1ccccc1O (stereo not drawn) | 1% | 0% | -4% | -12%
SMILES | Pf growth 96h | Sm TGR inh | SARS PLP yeast | Pf growth 48h
CCC1C(c2ccccc2)NC(c2ccccc2)CC1(O)c1ccc(F)cc1 (stereo not drawn) | u | -3% | 0% | 10µM*
CCC1SC(=Nc2cccc(C)c2)NC1=O (stereo not drawn) | 10µM* | -7% | 1% | 19%
Cn1c(CCn2ccccc2=O)nc2cc(NC(=O)COc3ccccc3)ccc21 | 10µM* | 0% | -3% | -1%
O=C(CCc1nc(-c2ccccc2)no1)NCc1ccco1 | i | 45µM* | 2% | 15%
Cc1ccc2cccc(NC(=O)c3ccc(-c4ccc(Cl)cc4Cl)o3)c2n1 | x | 1% | x | x
Fc1ccccc1/C=N/Nc1nc(-c2ccccn2)nc2ccccc12 | u | 3% | -2% | 2.3µM*
